Hit rate of the full screen: of about 340,000 compounds, about 2,100 (0.62%) were called active.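 The calls were made as follows: active = first-screen hits whose inhibition reached a set limit at any dose in the follow-up dose series; inconclusive = inhibition above the set first-screen limit but never retested; inactive = the rest.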 A selection follows. Measured potencies and affinities stand elsewhere.
What follows are compounds tested against Rac GTPase-activating protein 1 (Homo sapiens) (UniProt Q9H0H5) (assay: MgcRacGAP GTPase-activating activity inhibitors, confirmation, biochemical, ADP Hunter fluorescence, primary and confirmatory (AID 624330;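 also: fluorescence reports GDP produced by GAP-driven GTP hydrolysis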)). Settings: MgcRacGAP-stimulated Rac1 GTP hydrolysis, at 30 µM, hits give high values, GST-tagged Rac1 F28L mutant substrate.
Rac GTPase-activating protein 1 (Homo sapiens), sequence (Q9H0H5 whole entry, looked up): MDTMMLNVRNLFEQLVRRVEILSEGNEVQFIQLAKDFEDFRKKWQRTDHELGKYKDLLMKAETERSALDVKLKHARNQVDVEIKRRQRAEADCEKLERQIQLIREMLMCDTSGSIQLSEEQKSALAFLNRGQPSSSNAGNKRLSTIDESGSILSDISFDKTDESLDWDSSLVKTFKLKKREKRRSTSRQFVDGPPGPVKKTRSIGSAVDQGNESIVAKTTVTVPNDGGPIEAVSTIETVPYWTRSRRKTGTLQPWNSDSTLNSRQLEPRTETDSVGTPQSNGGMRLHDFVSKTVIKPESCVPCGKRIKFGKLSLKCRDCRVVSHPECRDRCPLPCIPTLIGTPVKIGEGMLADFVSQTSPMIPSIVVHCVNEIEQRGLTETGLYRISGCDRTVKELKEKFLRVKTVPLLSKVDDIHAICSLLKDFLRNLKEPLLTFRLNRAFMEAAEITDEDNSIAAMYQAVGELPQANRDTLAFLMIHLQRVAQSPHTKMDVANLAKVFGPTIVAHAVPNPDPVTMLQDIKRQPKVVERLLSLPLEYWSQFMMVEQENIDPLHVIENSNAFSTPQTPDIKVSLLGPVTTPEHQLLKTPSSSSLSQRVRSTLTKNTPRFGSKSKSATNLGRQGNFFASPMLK

inhibition, inactive:
CCN(CC)CCN(C(=O)c1cc2ccccc2cc1OC)c1nc2ccc(F)cc2s1 6.61%
COc1cc(CN2CCN(C(O)(c3ccccc3)c3ccccc3)CC2)cc(OC)c1OC 27.9%
COc1ccc(CN2CCCCCC2)cc1 18.2%
COc1cc(OC)c(OC)cc1CN1CCN(Cc2ccc(C(F)(F)F)cc2)CC1 24.6%
FC(F)(F)c1ccc(CN2CCCCCC2)cc1 16.1%
O=C(O)CC1(CC(=O)NCc2cc(F)cc3c2OCOC3)CCCCC1 5.25%
CN(CCc1cn[nH]c1)C(=O)CC1C(=O)NCCN1Cc1ccccc1C(F)(F)F (stereo not given) -8.64%
Cc1ccc(C(=O)NC(=O)CSc2ncccc2C(=O)O)cc1 1.2%
Cc1ccc(S(=O)(=O)NN2C(=O)c3ccccc3NC2(C)C)cc1 6.9%
CC[C@H](C)[C@H](NC(N)=O)C(=O)Nc1ccc2c(c1)OCO2 3.75%
N#Cc1ccccc1S(=O)(=O)N1CCC(C(=O)Nc2cccc(C(=O)NC3CC3)c2)CC1 -0.25%
CCOC(=O)c1cc(CC)sc1/N=C/c1c(O)ccc2ccccc12 8.65%
Cc1cc(C(=O)O)ccc1N=Cc1c(O)ccc2ccccc12 3.39%
CCOC(=O)c1c(/N=C/c2ccc(OC)cc2O)sc2c1CCN(C)C2 17%
CCOC(=O)c1c(/N=C/c2ccc(C)cc2O)sc2c1CCC2 5.81%
N#Cc1ccc(OCC(=O)N2CCN(C(=O)c3ccco3)CC2)cc1 3.79%
Cc1cc(COc2ccccc2OCc2cc(C)no2)on1 9.58%
CCOC(=O)c1c(NC(C)=O)sc2c(O)c(Br)ccc12 4.12%
CCOC(=O)c1c(N)sc(N)c1C(=O)OCC 7.17%
CCOC(=O)c1c(NC(C)=O)sc2c(OC)c(Br)ccc12 -9.05%
CCOC(=O)c1c(N)sc2c(OCC)c(Br)ccc12 5.92%
CN(CC(=O)Nc1ccc(F)cc1)C(=O)COC(=O)CCN1C(=O)C2CC=CCC2C1=O (stereo not given) 2.06%
O=C(CSc1nc(=O)n(CCN2CCOCC2)c2c1CCCC2)Nc1ccc([N+](=O)[O-])cc1 -4.11%
COc1ccc(NC(=O)NNC(=O)C(C)Oc2ccc3ccccc3c2)cc1OC (stereo not given) 12.5%
CCn1c(=O)c2c3c(sc2n2cnnc12)CCC3 4.61%
CCn1c(=O)c2c3c(sc2n(C)c1=O)CCC3 10.3%
c1ccc(CN2CCC3CC2c2cc(N4CCOCC4)ccc23)cc1 (stereo not given) 11.4%
O=C1OCC2=C1C(c1ccc(F)cc1)Sc1ccccc1N2 (stereo not given) -0.0633%
CCOC(=O)c1c(OCC)[nH]c2ccc(O)cc12 7.01%
CCOC(=O)c1c(C)[nH]c2c1cc(O)c1ccccc12 13.6%
CS(=O)(=O)N1CCN(c2ccc(NC(=O)CSc3ccc(Cl)cc3)cc2)CC1 3.35%
Cc1ccc2c(c1)S/C(=C\c1cccc[n+]1C)N2CCO 4.89%
CCN1/C(=C/c2ccc3ccccc3[n+]2CCCS(=O)(=O)[O-])C=Cc2cc(C)ccc21 5.54%
CCN1/C(=C\c2ccc3cc(C)ccc3[n+]2CC)Sc2cc(C)c(C)cc21 5.51%
CCN1/C(=C/c2ccc3cccc(C)c3[n+]2CC)Sc2ccccc21 17.8%
CCN1/C(=C/c2ccc3cc(C)ccc3[n+]2CC)Sc2ccc3sccc3c21 6.5%
CCN1/C(=C/c2ccc3cc(C)ccc3[n+]2CC)Sc2cc(C)c(C)cc21 15.9%
C=CC[n+]1c(/C=C2\C=Cc3cc(C)ccc3N2CC)ccc2ccccc21 17.6%
CCN1/C(=C/c2ccc3cc(C)cc(C)c3[n+]2CC)Sc2cc(C)ccc21 24.3%
Cc1ccc2nc(SCC(=O)Nc3ccccc3F)nc(=O)n2c1 3.36%
Cc1ccc(N(CC(=O)NCc2ccco2)C(=O)CCC(=O)Nc2ccccn2)c(C)c1 10.2%
CS(=O)(=O)N(CC(=O)N/N=C/c1cccs1)c1cccc(Cl)c1Cl 11.9%
NS(=O)(=O)c1ccc(CNC(=O)Cc2ccc(S(=O)(=O)N3CCOCC3)s2)cc1 9.4%
C/C(=N\NC(=O)c1c[nH]c2ccccc12)c1ccc2c(c1)OCO2 12.8%
Fc1ccccc1/C=N/N1CCN(Cc2ccccc2Cl)CC1 -7.94%
CCN(CC)S(=O)(=O)c1ccc(NC(=O)c2cccc3c2C(=O)N(CCOC)C3)cc1 8.69%
CN1CCN(C2=C(Cl)C(=O)c3ccccc3C2=O)CC1 12.8%
Cc1ccccc1N1C(=O)C(Cl)=C(N2CCCCCC2)C1=O -5.76%
COC(=O)[C@]1(Cc2ccccc2)N[C@H](CN(C)C(=O)c2ccc(F)cc2)[C@@H]2C(=O)N(C)C(=O)[C@@H]21 1.31%
CCCCC[n+]1cccc2c3ccccc3ccc21 16.4%
Cc1c2ccccc2c(C)c2c1ccc1ccccc12 0.81%
O=C(Nc1cccc2ccccc12)N1CCOCC1 -1.28%
O=C(Cc1cccs1)Nc1nncs1 0.97%
CCOC(=O)N1CCN(C(=O)c2ccc3c(=O)n(CCc4ccccc4)c(=S)[nH]c3c2)CC1 5.18%
Cc1ccc(Cl)cc1N1CCN(C(=O)Cn2ccc3ccccc3c2=O)CC1 4.81%
CCN1CCN(CCCNC(=O)C2CCN(c3nnc(-n4cccc4)s3)CC2)CC1 16.4%
CCOc1ccc(CCNC(=O)C2CCN(c3nnc(-n4cccc4)s3)CC2)cc1 -0.04%
CCOCC(=O)Nc1ccc(-c2cn3cccnc3n2)cc1 1.23%
CCCCn1nc(C(=O)Nc2cc(C(F)(F)F)ccc2N2CCOCC2)ccc1=O 4.58%
O=C(CSc1nnnn1-c1cccc2ccccc12)Nc1ccc(N2CCOCC2)c(Cl)c1 -5.56%
